# From publication PMC9911399, “Two distinct binding modes provide the RNA-binding protein RbFox with extraordinary sequence specificity”
# Residue numbers refer to the chain shown, from its start. In all, about 16,000 sequences were measured (“ka relative to ugcaugu”: median about 0.0091, highest 2% from about 0.032 on). What follows is part of a selection rich in the highest values, with near analogues and random picks from the rest.
# T1: RBFOX1 RRM (Homo sapiens, UniProt Q9NWB1 109-208)
# T1 sequence: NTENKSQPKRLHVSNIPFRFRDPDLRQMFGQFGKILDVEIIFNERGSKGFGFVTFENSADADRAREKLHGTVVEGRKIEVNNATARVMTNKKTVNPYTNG
# B1: GGCUAAG (DNA:RNA)
# RNA: GGGAGACCGGAAUUCAGAUUGUCCGGCUAAGUUAAAUCCCGUCGUAGCCACCA
# DNA 1: CAATCTGAATTCCGGTCTCCC
# DNA 2: TGGTGGCTACGACGGGATT
# B2: CUCGGCA (DNA:RNA)
# RNA: B1 RNA with G25C, G26U, U28G, A29G, A30C, G31A
# DNA 1: CAATCTGAATTCCGGTCTCCC
# DNA 2: TGGTGGCTACGACGGGATT
# B3: AACGACU (DNA:RNA)
# RNA: B1 RNA with G25A, G26A, U28G, A30C, G31U
# DNA 1: CAATCTGAATTCCGGTCTCCC
# DNA 2: TGGTGGCTACGACGGGATT
# B4: AUAAAAA (DNA:RNA)
# RNA: B1 RNA with G25A, G26U, C27A, U28A, G31A
# DNA 1: CAATCTGAATTCCGGTCTCCC
# DNA 2: TGGTGGCTACGACGGGATT
# B5: UUAUCUG (DNA:RNA)
# RNA: B1 RNA with G25U, G26U, C27A, A29C, A30U
# DNA 1: CAATCTGAATTCCGGTCTCCC
# DNA 2: TGGTGGCTACGACGGGATT
# B6: AAGCACG (DNA:RNA)
# RNA: B1 RNA with G25A, G26A, C27G, U28C, A30C
# DNA 1: CAATCTGAATTCCGGTCTCCC
# DNA 2: TGGTGGCTACGACGGGATT
# B7: AAGCACC (DNA:RNA)
# RNA: B1 RNA with G25A, G26A, C27G, U28C, A30C, G31C
# DNA 1: CAATCTGAATTCCGGTCTCCC
# DNA 2: TGGTGGCTACGACGGGATT
# B8: AAGCCCG (DNA:RNA)
# RNA: B1 RNA with G25A, G26A, C27G, U28C, A29C, A30C
# DNA 1: CAATCTGAATTCCGGTCTCCC
# DNA 2: TGGTGGCTACGACGGGATT
# B9: AAAACAC (DNA:RNA)
# RNA: B1 RNA with G25A, G26A, C27A, U28A, A29C, G31C
# DNA 1: CAATCTGAATTCCGGTCTCCC
# DNA 2: TGGTGGCTACGACGGGATT
# B10: CAUCUUU (DNA:RNA)
# RNA: GGGAGACCGGAAUUCAGAUUGUCCCAUCUUUUUAAAUCCCGUCGUAGCCACCA
# DNA 1: CAATCTGAATTCCGGTCTCCC
# DNA 2: TGGTGGCTACGACGGGATT
# B11: CUGCCUG (DNA:RNA)
# RNA: B10 RNA with A26U, U27G, U29C, U31G
# DNA 1: CAATCTGAATTCCGGTCTCCC
# DNA 2: TGGTGGCTACGACGGGATT
# B12: UGCCCUG (DNA:RNA)
# RNA: B1 RNA with G25U, U28C, A29C, A30U
# DNA 1: CAATCTGAATTCCGGTCTCCC
# DNA 2: TGGTGGCTACGACGGGATT
# B13: UGCCUGU (DNA:RNA)
# RNA: B10 RNA with C25U, A26G, U27C, U30G
# DNA 1: CAATCTGAATTCCGGTCTCCC
# DNA 2: TGGTGGCTACGACGGGATT
# B14: CUGUGCC (DNA:RNA)
# RNA: B10 RNA with A26U, U27G, C28U, U29G, U30C, U31C
# DNA 1: CAATCTGAATTCCGGTCTCCC
# DNA 2: TGGTGGCTACGACGGGATT
# B15: UGCUGUU (DNA:RNA)
# RNA: B1 RNA with G25U, A29G, A30U, G31U
# DNA 1: CAATCTGAATTCCGGTCTCCC
# DNA 2: TGGTGGCTACGACGGGATT
# B16: UGCCGGU (DNA:RNA)
# RNA: B10 RNA with C25U, A26G, U27C, U29G, U30G
# DNA 1: CAATCTGAATTCCGGTCTCCC
# DNA 2: TGGTGGCTACGACGGGATT
# B17: CGUUCGA (DNA:RNA)
# RNA: B10 RNA with A26G, C28U, U29C, U30G, U31A
# DNA 1: CAATCTGAATTCCGGTCTCCC
# DNA 2: TGGTGGCTACGACGGGATT
# B18: AUUUAUA (DNA:RNA)
# RNA: B10 RNA with C25A, A26U, C28U, U29A, U31A
# DNA 1: CAATCTGAATTCCGGTCTCCC
# DNA 2: TGGTGGCTACGACGGGATT
# B19: AGUACGU (DNA:RNA)
# RNA: B10 RNA with C25A, A26G, C28A, U29C, U30G
# DNA 1: CAATCTGAATTCCGGTCTCCC
# DNA 2: TGGTGGCTACGACGGGATT
# B20: GUUGUCC (DNA:RNA)
# RNA: B10 RNA with C25G, A26U, C28G, U30C, U31C
# DNA 1: CAATCTGAATTCCGGTCTCCC
# DNA 2: TGGTGGCTACGACGGGATT
# B21: CUGGCAG (DNA:RNA)
# RNA: B1 RNA with G25C, G26U, C27G, U28G, A29C
# DNA 1: CAATCTGAATTCCGGTCTCCC
# DNA 2: TGGTGGCTACGACGGGATT
# B22: UGGCACU (DNA:RNA)
# RNA: B10 RNA with C25U, A26G, U27G, U29A, U30C
# DNA 1: CAATCTGAATTCCGGTCTCCC
# DNA 2: TGGTGGCTACGACGGGATT
# B23: CUGGCAC (DNA:RNA)
# RNA: B10 RNA with A26U, U27G, C28G, U29C, U30A, U31C
# DNA 1: CAATCTGAATTCCGGTCTCCC
# DNA 2: TGGTGGCTACGACGGGATT
# B24: UGGCAGU (DNA:RNA)
# RNA: B10 RNA with C25U, A26G, U27G, U29A, U30G
# DNA 1: CAATCTGAATTCCGGTCTCCC
# DNA 2: TGGTGGCTACGACGGGATT
# B25: UGGGCAC (DNA:RNA)
# RNA: B1 RNA with G25U, C27G, U28G, A29C, G31C
# DNA 1: CAATCTGAATTCCGGTCTCCC
# DNA 2: TGGTGGCTACGACGGGATT
# B26: UGGGCAG (DNA:RNA)
# RNA: B1 RNA with G25U, C27G, U28G, A29C
# DNA 1: CAATCTGAATTCCGGTCTCCC
# DNA 2: TGGTGGCTACGACGGGATT
# B27: CCGCAGU (DNA:RNA)
# RNA: B10 RNA with A26C, U27G, U29A, U30G
# DNA 1: CAATCTGAATTCCGGTCTCCC
# DNA 2: TGGTGGCTACGACGGGATT
# B28: AACCGUA (DNA:RNA)
# RNA: B10 RNA with C25A, U27C, U29G, U31A
# DNA 1: CAATCTGAATTCCGGTCTCCC
# DNA 2: TGGTGGCTACGACGGGATT
# B29: CGCCCCG (DNA:RNA)
# RNA: B1 RNA with G25C, U28C, A29C, A30C
# DNA 1: CAATCTGAATTCCGGTCTCCC
# DNA 2: TGGTGGCTACGACGGGATT
# B30: UUGCACU (DNA:RNA)
# RNA: B10 RNA with C25U, A26U, U27G, U29A, U30C
# DNA 1: CAATCTGAATTCCGGTCTCCC
# DNA 2: TGGTGGCTACGACGGGATT
# B31: GGGAUAU (DNA:RNA)
# RNA: B1 RNA with C27G, U28A, A29U, G31U
# DNA 1: CAATCTGAATTCCGGTCTCCC
# DNA 2: TGGTGGCTACGACGGGATT
# Molecular target: T1, RBFOX1 RRM
# Assay: EMSA; HiTS-Eq, 1 nM pool, 10 min; buffer printed only for the single-RNA assays: 10 mM Tris pH 7.5, 150 mM NaCl, 3.4 mM EDTA, 0.001% NP-40, 30 C
# Conditions: tags: His6 N-terminal (pET28a); label: 5' 32P
# Summary of the method: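 These values rest on relative association constants, computed from read-count changes of each RNA species versus the control reaction and normalised to the cognate motif. Reads came from free RNA recovered by 8% native PAGE after purified RbFox RRM (wild type or mutant) at increasing concentrations was equilibrated for 10 min in 50 µL with 1 nM of a 5′-radiolabelled pool with 7 randomized nucleotides and DNA-annealed flanks.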
row,Binder,binding signal
1,B1,0.0134 KA relative to UGCAUGU
2,B2,0.0189 KA relative to UGCAUGU
3,B3,0.00509 KA relative to UGCAUGU
4,B4,0.00125 KA relative to UGCAUGU
5,B5,0.0132 KA relative to UGCAUGU
6,B6,0.0333 KA relative to UGCAUGU
7,B7,0.00479 KA relative to UGCAUGU
8,B8,0.00982 KA relative to UGCAUGU
9,B9,0.00144 KA relative to UGCAUGU
10,B10,0.00311 KA relative to UGCAUGU
11,B11,0.0391 KA relative to UGCAUGU
12,B12,0.025 KA relative to UGCAUGU
13,B13,0.0501 KA relative to UGCAUGU
14,B14,0.0119 KA relative to UGCAUGU
15,B15,0.0254 KA relative to UGCAUGU
16,B16,0.0131 KA relative to UGCAUGU

row,Binder,binding signal
1,B17,0.0138 KA relative to UGCAUGU
2,B18,0.00157 KA relative to UGCAUGU
3,B19,0.00915 KA relative to UGCAUGU
4,B20,0.0202 KA relative to UGCAUGU
5,B21,0.0227 KA relative to UGCAUGU
6,B22,0.0174 KA relative to UGCAUGU
7,B23,0.0183 KA relative to UGCAUGU
8,B24,0.0192 KA relative to UGCAUGU
9,B25,0.0337 KA relative to UGCAUGU
10,B26,0.0337 KA relative to UGCAUGU
11,B27,0.00716 KA relative to UGCAUGU
12,B28,0.00191 KA relative to UGCAUGU
13,B29,0.007 KA relative to UGCAUGU
14,B30,0.021 KA relative to UGCAUGU
15,B31,0.0263 KA relative to UGCAUGU
